The panel holds about 83,000 compounds, 20% with a hit somewhere; the sample as a whole holds those more often.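 Interpretation: 100, growth as untreated; towards 0, rising growth inhibition; 0, no net growth; 0 to -100, cell death. Compounds scoring below 10 were considered active.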 Calls of active or inactive are those of the source.
Key:
Test in all cases: NCI-60 one-dose screen, 48 h (100 = growth as untreated, 0 = no growth, -100 = all killed)
Settings in all cases: 10 µM unless noted
DU-145 prostate = system: DU-145 prostate
K-562 leukemia = system: K-562 leukemia
MALME-3M melanoma = system: MALME-3M melanoma
MDA-MB-231 breast = system: MDA-MB-231 breast
RXF 393 renal = system: RXF 393 renal
SF-268 CNS = system: SF-268 CNS
SF-295 CNS = system: SF-295 CNS
SF-539 CNS = system: SF-539 CNS
UACC-257 melanoma = system: UACC-257 melanoma
M14 melanoma = system: M14 melanoma

Measured: growth

Cc1cc2nc3c4ccccc4n(CC4=NCCN4)c3nc2cc1C
inactive: SF-268 CNS 40.7%
active: DU-145 prostate 2.14% | K-562 leukemia -13.1% | MALME-3M melanoma -92.7% | MDA-MB-231 breast -43.2% | RXF 393 renal -67.2% | SF-295 CNS -74.8% | SF-539 CNS -94.2% | UACC-257 melanoma -44.4% | M14 melanoma -79.2%

CCCCCCCCc1ccc(C(=O)Nc2cccc(P(=O)(O)O)c2)cc1
inactive: DU-145 prostate 107% | K-562 leukemia 97.6% | MALME-3M melanoma 106% | MDA-MB-231 breast 116% | RXF 393 renal 129% | SF-268 CNS 107% | SF-295 CNS 96.5% | SF-539 CNS 97.4% | UACC-257 melanoma 97.1% | M14 melanoma 96.2%

COc1ccc(N2N=C(c3ccc4c(c3)OCO4)CC2c2cccc(NC(=O)CCNS(=O)(=O)c3ccc(Cl)cc3)c2)cc1 (stereo not given)
active: K-562 leukemia 9.67% | MDA-MB-231 breast -5.89% | RXF 393 renal 4.88%
inactive: DU-145 prostate 39.7% | MALME-3M melanoma 18.7% | SF-268 CNS 32.8% | SF-295 CNS 10.7% | SF-539 CNS 38.2% | UACC-257 melanoma 49.2% | M14 melanoma 29.5%

CN(C)CCOc1ccc(C(=O)C2[C@H](c3ccc(Cl)cc3)[C@@H](c3ccccc3)NC23C(=O)Nc2ccc(Br)cc23)cc1 (stereo not given in full)
inactive: DU-145 prostate 14.3% | SF-268 CNS 41.8% | SF-539 CNS 13% | UACC-257 melanoma 53.8%
active: K-562 leukemia -32.3% | MALME-3M melanoma -50.2% | MDA-MB-231 breast -20.5% | RXF 393 renal -0.638% | SF-295 CNS -53.4% | M14 melanoma -71.5%

COCOc1ccc2c(=O)c(C)c(C(=O)N[C@@H](Cc3ccccc3)C(O)C(=O)NCCc3ccc(OC)cc3)oc2c1 (stereo not given in full)
inactive: DU-145 prostate 106% | K-562 leukemia 84.1% | MALME-3M melanoma 111% | MDA-MB-231 breast 99% | RXF 393 renal 99.1% | SF-268 CNS 120% | SF-295 CNS 107% | SF-539 CNS 109% | UACC-257 melanoma 116% | M14 melanoma 118%

Cn1cc(-c2nc(N)nnc2-c2c[nH]c3ccc(Br)cc23)c2cccnc21
inactive: DU-145 prostate 59.7% | K-562 leukemia 24.5% | MALME-3M melanoma 57% | MDA-MB-231 breast 63.1% | RXF 393 renal 63.9% | SF-268 CNS 66.7% | SF-295 CNS 18.1% | SF-539 CNS 20.1% | UACC-257 melanoma 81.3% | M14 melanoma 33.9%

C=C1CC[C@@H]2[C@]3(C)COC(c4ccccc4)O[C@@H]3CC[C@@]2(C)[C@@H]1C/C=C1/C(=O)OCC1OC(C)=O (stereo not given in full)
active: K-562 leukemia -39.6% | MALME-3M melanoma -54.8% | MDA-MB-231 breast -83.1% | RXF 393 renal -87.7% | SF-295 CNS -4.5% | SF-539 CNS -100% | UACC-257 melanoma -49.6% | M14 melanoma -86.9%
inactive: DU-145 prostate 22.5% | SF-268 CNS 35.1%

O=C(CCN1C(=O)/C(=C/c2ccc(F)cc2)SC1=S)N1CCOCC1
inactive: DU-145 prostate 35.8% | K-562 leukemia 43% | MALME-3M melanoma 46.1% | MDA-MB-231 breast 60.9% | RXF 393 renal 47.7% | SF-268 CNS 86.7% | SF-295 CNS 104% | SF-539 CNS 68.6% | UACC-257 melanoma 52% | M14 melanoma 57.1%

CC(C)CSc1nc(NCCc2c[nH]c3ccccc23)c(C#N)c(-c2ccc(Cl)cc2)n1
inactive: DU-145 prostate 67.1% | K-562 leukemia 13.6% | MALME-3M melanoma 81.9% | MDA-MB-231 breast 48.2% | RXF 393 renal 31% | SF-268 CNS 55% | SF-295 CNS 66.4% | SF-539 CNS 60.9% | UACC-257 melanoma 85.8% | M14 melanoma 67.6%

O=C1CC(Sc2n[nH]c(-c3ccncc3)n2)C(=O)N1c1ccc(Br)cc1 (stereo not given)
inactive: DU-145 prostate 117% | K-562 leukemia 88.5% | MALME-3M melanoma 104% | MDA-MB-231 breast 99% | RXF 393 renal 137% | SF-268 CNS 117% | SF-295 CNS 107% | SF-539 CNS 102% | UACC-257 melanoma 105% | M14 melanoma 115%

C#CCOc1ccc(/C=N/Nc2nc(-c3ccc(Cl)cc3)cs2)cc1OC
inactive: DU-145 prostate 81.5% | K-562 leukemia 26.2% | MALME-3M melanoma 91.6% | MDA-MB-231 breast 77.1% | RXF 393 renal 27.1% | SF-268 CNS 73.8% | SF-295 CNS 77.4% | SF-539 CNS 70.6% | UACC-257 melanoma 45.5% | M14 melanoma 61.1%

CN(C)c1nc(NCCNS(=O)(=O)c2ccc(C3=Nc4c(N)nc(N)nc4NC(c4ccc(C(F)(F)F)cc4)C3)cc2)nc(Nc2ccc(F)cc2)n1 (stereo not given)
active: K-562 leukemia 1.59% | MALME-3M melanoma -36.8% | MDA-MB-231 breast -37.4% | RXF 393 renal -11.9% | SF-539 CNS -65.4% | M14 melanoma 7.55%
inactive: DU-145 prostate 26.9% | SF-268 CNS 28% | SF-295 CNS 20.8% | UACC-257 melanoma 43%

CC(=O)c1c(N)c(C#N)cn1-c1ccc(Cl)cc1Cl
inactive: DU-145 prostate 113% | K-562 leukemia 95.1% | MALME-3M melanoma 107% | MDA-MB-231 breast 99.7% | RXF 393 renal 104% | SF-268 CNS 107% | SF-295 CNS 116% | SF-539 CNS 99.9% | UACC-257 melanoma 106% | M14 melanoma 98.9%

O=C(COc1ccc(NC(=O)Nc2ccc(Cl)c(Cl)c2)cc1)N=Nc1c(O)[nH]c2ccc(Br)cc12
active: DU-145 prostate -30.1% | K-562 leukemia 7.78% | MALME-3M melanoma -85.4% | MDA-MB-231 breast -59.3% | RXF 393 renal -54.3% | SF-268 CNS 1.44% | SF-295 CNS -68.3% | SF-539 CNS -90.8% | UACC-257 melanoma -76.5% | M14 melanoma -63.8%

CCCCSc1nc(Nc2ccc(S(N)(=O)=O)cc2)c(C#N)c(-c2cc(OC)c(OC)c(OC)c2)n1
active: K-562 leukemia 3.62% | MALME-3M melanoma 8.31%
inactive: DU-145 prostate 54.1% | MDA-MB-231 breast 42.5% | RXF 393 renal 32.8% | SF-268 CNS 60.7% | SF-295 CNS 24.2% | SF-539 CNS 38.1% | UACC-257 melanoma 61.7% | M14 melanoma 33.3%

CCCSc1nc(NCCc2c[nH]c3ccccc23)c(C#N)c(-c2ccc(OC)cc2)n1
inactive: DU-145 prostate 62.2% | K-562 leukemia 23.5% | MALME-3M melanoma 83.1% | MDA-MB-231 breast 41.2% | SF-268 CNS 57.4% | SF-295 CNS 29.7% | SF-539 CNS 50.6% | UACC-257 melanoma 89.8% | M14 melanoma 63.5%
active: RXF 393 renal -17.3%

CCOC(=O)C(N=Nc1ccc(S(=O)(=O)N=C(N)N)cc1)C(C)=O (stereo not given)
inactive: DU-145 prostate 111% | K-562 leukemia 94.1% | MALME-3M melanoma 129% | MDA-MB-231 breast 107% | RXF 393 renal 105% | SF-268 CNS 101% | SF-295 CNS 125% | SF-539 CNS 104% | UACC-257 melanoma 126% | M14 melanoma 124%

Cc1ccc(-c2nc(Nc3ccccc3S(N)(=O)=O)c3ccccc3n2)cc1
inactive: DU-145 prostate 77.6% | K-562 leukemia 46.1% | MALME-3M melanoma 97.7% | MDA-MB-231 breast 21.6% | RXF 393 renal 51.1% | SF-268 CNS 70.1% | SF-295 CNS 94.4% | UACC-257 melanoma 106% | M14 melanoma 90.3%
active: SF-539 CNS -11.9%

Cc1ccc(C(=O)C(c2c[nH]c3ccccc23)c2c[nH]c3ccccc23)cc1
inactive: MALME-3M melanoma 72.6% | MDA-MB-231 breast 24.2% | RXF 393 renal 34% | SF-268 CNS 51.5% | SF-295 CNS 81.9% | SF-539 CNS 70.4% | UACC-257 melanoma 76.6% | M14 melanoma 33.9%
active: DU-145 prostate 4.62% | K-562 leukemia 5.78%

Cn1cc(-c2nnc(N)nc2-c2c[nH]c3ccccc23)c2cccnc21
inactive: DU-145 prostate 76.9% | K-562 leukemia 15.7% | MALME-3M melanoma 38.2% | MDA-MB-231 breast 48.5% | RXF 393 renal 71.1% | SF-268 CNS 65.9% | SF-295 CNS 32% | SF-539 CNS 49.3% | UACC-257 melanoma 62.3% | M14 melanoma 20.8%

C#C[C@]1(O)CC[C@H]2[C@@H]3CC=C4c5sc(-c6ccc([N+](=O)[O-])cc6)nc5CC[C@]4(C)[C@H]3CC[C@@]21C
active: DU-145 prostate 6.96% | K-562 leukemia 5.27% | MALME-3M melanoma -28.9% | MDA-MB-231 breast -23.5% | RXF 393 renal -21.7% | SF-295 CNS -41.3% | SF-539 CNS -49% | M14 melanoma -53.7%
inactive: SF-268 CNS 44.5% | UACC-257 melanoma 32.7%

COc1ccc(-c2nc(SC(C)C)nc(NCCc3c[nH]c4ccccc34)c2C#N)cc1
active: RXF 393 renal -20.3%
inactive: DU-145 prostate 54% | K-562 leukemia 14.5% | MALME-3M melanoma 78.8% | MDA-MB-231 breast 26.6% | SF-268 CNS 49.8% | SF-295 CNS 33.6% | SF-539 CNS 42.7% | UACC-257 melanoma 82.5% | M14 melanoma 55.7%

COCOc1cc2oc(C(=O)N[C@@H](Cc3ccccc3)C(O)C(=O)NCc3ccccc3)c(C)c(=O)c2cc1OCOC (stereo not given in full)
active: RXF 393 renal -23.7%
inactive: DU-145 prostate 52.8% | K-562 leukemia 90.4% | MALME-3M melanoma 22.3% | MDA-MB-231 breast 20.7% | SF-268 CNS 65.8% | SF-295 CNS 89% | SF-539 CNS 24.7% | UACC-257 melanoma 61.1% | M14 melanoma 82.9%

O=C(c1ccc(Cl)cc1)c1ccc(OCCCN2CCN(c3ccncc3)CC2)cc1
inactive: DU-145 prostate 62.1% | MDA-MB-231 breast 17.2% | RXF 393 renal 32.8% | SF-268 CNS 73.2% | SF-295 CNS 17.6% | SF-539 CNS 16.7% | UACC-257 melanoma 42.4%
active: K-562 leukemia 1.45% | MALME-3M melanoma -54.1% | M14 melanoma -36.2%

Source: PubChem BioAssay (NCI)
